This is part of a sample that, as a whole, favours compounds with a hit. Of some 79,000 tested, about 15% had one in any assay. Values without a mark were called inactive. Activity calls are given as the source filed them. Cut-off read from the data, not from the text of the source: active = growth inhibition above about 70%; inactive = the rest.
Test: NCI Yeast Anticancer Drug Screen. Data for the bub3 strain (AID 167)
Settings: S. cerevisiae bub3 mutant strain, active compounds read high
Method: Growth inhibition of yeast strains with defined genetic alterations is measured as a screen for potential anti-cancer activity. Selected strains with alterations in DNA damage repair or cell cycle control were exposed to compounds and growth inhibition was measured relative to vehicle treated controls. The strain used in this assay is bub3

[1] = at 5.0 µM (retest, dose inferred, filed as 0.5)
[2] = at 50.0 µM (retest, dose inferred, filed as 5.0)

| Compound | growth inhibition (at 1.2 µM) [%] | growth inhibition (at 3.7 µM) [%] | growth inhibition [1] [%] | growth inhibition (at 11.0 µM) [%] | growth inhibition (at 33.0 µM) [%] | growth inhibition [2] | growth inhibition (at 50.0 µM) | growth inhibition (at 100.0 µM) |
| --- | --- | --- | --- | --- | --- | --- | --- | --- |
| CCS(=O)(=O)Nc1ccc(Nc2c3ccccc3nc3ccccc23)c(OC)c1 | -50 | -32 | 42 | -36 | 3 | 65% | 50.5% | 67% |
| NC(N)=NC(N)=Nc1ccccc1 (tested in a mixture with another compound) | -7 | 2 | 20 | 10 | 9 | 6% | 49.8% | 29% |
| CCCCCCNCCCNc1c2ccccc2nc2cccc([N+](=O)[O-])c12 | -10 | -16 | -42 | -12 | 15 | 98% (active) | 43.9% | 98% (active) |
| CC(C)CCC[C@@H](C)[C@H]1CC[C@H]2[C@@H]3CC[C@H]4C[C@H](N)CC[C@]4(C)[C@H]3CC[C@]12C | -2 | -4 | -3 | -6 | -4 | 52% | 15.1% | -2% |
| CC(=O)CCC1=C(C)C(=O)C(=O)C(C)=C1O | -5 | -16 | -14 | 6 | 17 | 15% | 75% (active) | 89% (active) |

Source: PubChem BioAssay (NCI)
